In ChEMBL document CHEMBL1157539, “Thousands of chemical starting points for antimalarial lead identification” (Nature, 2010) one finds Inhibition data, which are given here for 17 compounds.

Assay type in all cases: functional
The test system of test [1] is Plasmodium falciparum. Put plainly: GSK_TCMDC: Inhibition of Plasmodium falciparum 3D7 in whole red blood cells, using parasite LDH activity as an index of growth. Test compounds present at 2uM.
Test [2] deals with Plasmodium falciparum. Put plainly: GSK_TCMDC: Inhibition of Plasmodium falciparum Dd2 in whole red blood cells, using parasite LDH activity as an index of growth. Test compounds present at 2uM.
The next test concerns HepG2. In words: GSK_TCMDC: Percent inhibition of human HepG2 cell line. Test compounds present at 10uM.

With `Cc1cc(NC(=O)c2cccs2)ccc1OC1CCN(Cc2ccccc2)C1.O=C(O)C(F)(F)F` (stereo unspecified), the values for the Inhibition with Plasmodium falciparum [1], in the test with Plasmodium falciparum [2] and in the test with HepG2 were 84%, 87% and 7%, respectively.
`CCCCC(N)COc1cccc2c(-c3ccncc3)c(-c3cccc(NC(=O)Nc4ccccc4)c3)nn12` (stereo unspecified): the Inhibition with Plasmodium falciparum [1] turned out to be 100%; with Plasmodium falciparum [2], 82%; in the test with HepG2, 13%.
The matching figures for `COc1cc(F)c2ncc(Cl)c([C@@H](O)CN3CCC(NCc4cc5c(cn4)OCCO5)CC3)c2c1.Cl`: 100%, 100% and 11%.
The matching figures for `Cc1cc(-c2ccc(O)c(CNC3CCCCC3)c2)cnc1N`: 100%, 100% and 27%.
Consider `CS(=O)(=O)N1CC2(CCN(CCC(NC(=O)NCc3ccc(Cl)c(Cl)c3)c3ccc(Cl)c(Cl)c3)CC2)c2ccccc21` (stereo unspecified), for which the Inhibition was determined as 89% with Plasmodium falciparum [1], 59% with Plasmodium falciparum [2] and 19% with HepG2.
As to `O=C(Nc1ccc(Cl)cc1)Nc1ccc(OCC(O)CN2CCCCC2)cc1` (stereo unspecified), the Inhibition turned out to be 83% in the test with Plasmodium falciparum [1], 13% in the test with Plasmodium falciparum [2] and 18% in the test on HepG2.
For `COC(=O)c1cccc(CNCc2ccc(-c3ccc(-c4nc5cccc(C)c5[nH]4)cc3)cc2)c1.O=C(O)C(F)(F)F` the same measures were 100%, 86% and 17%.
For `O=C(NCCCCN1CCN(c2cccc3c2OCCO3)CC1)c1ccc(NC(=O)c2cc(Cl)cc(Cl)c2)cc1` the same measures were 100%, 89% and 21%.
The matching figures for `O=C(O)C(F)(F)F.O=C(c1cccs1)N(Cc1cccc(-c2ccc(CNCCc3ccccc3)cc2)c1)C1CCN(Cc2ccccc2)CC1`: 95%, 76% and 3%.
`CCN(CCCN1CCCCC1)c1cc(C)nc(Nc2cc(F)cc(F)c2)n1.O=C(O)C(F)(F)F`: the Inhibition with Plasmodium falciparum [1] is listed as 100%; with Plasmodium falciparum [2], 64%; with HepG2, 15%.
The matching figures for `COc1ccc(-c2cnc3ccc(NCc4ccc(S(N)(=O)=O)cc4)nn23)cc1`: 96%, 99% and 19%.
For the compound `CCn1cc(C=C2Oc3c(ccc(O)c3CN3CCCCC3)C2=O)c2cc(OC)ccc21`, the Inhibition with Plasmodium falciparum [1] was 99%; with Plasmodium falciparum [2] it was 99%; in the test on HepG2 it was 0%.
With `Cl.O=c1cc(NCCNCc2cccc(-c3ccccc3)c2)[nH]c2ccccc12`, the Inhibition in the test on Plasmodium falciparum [1] is 93%; in the test with Plasmodium falciparum [2], 68%; in the test on HepG2 it was 0%.
The matching figures for `Cc1nc(NC(=N)N)nc2ccc(C(C)(C)C)cc12.Cl`: 96%, 91% and 4%.
For `Cc1cccc2nc(-c3cccc(-c4ccc(NC(=O)CC5NC(=O)c6ccccc65)cc4)c3)[nH]c12` (stereo unspecified) the same measures were 100%, 67% and 30%.
For `CS(=O)(=O)c1cccc2sc(N3CCN(C(=O)c4ccc([N+](=O)[O-])o4)CC3)nc12` the same measures were 84%, 61% and 0%.
Turning to `Br.CCSc1ccccc1CON1C(=N)N=C(N)NC1(C)C`, the figures for the Inhibition in the test with Plasmodium falciparum [1], in the test with Plasmodium falciparum [2] and in the test on HepG2 were 96%, 10% and 62%, respectively.
